Data as given in PubChem BioAssay AID602288 (National Center for Advancing Translational Sciences (NCATS), 2012).
Inconclusive results are not listed. Where a call stands in place of a potency, no number is given. The source made the active and inactive calls. Calls follow the shape of the dose curve; as a rule, active = well fitted cell-killing curve with a large enough effect (not every such curve was filed as active); inconclusive = small, poorly fitted or top-dose-only effect, or another doubt; inactive = no such curve, though single readings can be large or run the other way.

Experiment: qHTS Assay for Agonists of the Relaxin Receptor RXFP1: Cytotoxicity SAR
Conditions: HEK293-RXFP1 viability, ATPLite luminescence, 72 h; series mostly up to 78.1 µM
Excerpt: The relaxin hormone is involved in the variety of biological functions in normal tissues and diseases. The role of relaxin is well-established in female reproduction and parturition, mammary gland and endometrial development, maintenance of myometrial quiescence during pregnancy. Relaxin signaling through its G protein-coupled receptor (GPCR) RXFP1 results in ECM remodeling through regulation of collagen deposition, cell invasiveness, proliferation and overall tissue homeostasis. […] Recombinant human relaxin (rhRlx) is currently being tested in clinical trials as a protective agent in congestive heart failure, in treating severe preeclampsia, and as an anti-fibrotic agent in systemic sclerosis. In the primary screen, upon relaxin binding RXFP1 activation leads to the activation of adenylate cyclase (AC) via Gs. cAMP will activate PKA, which phosphorylates many signaling proteins. Thus, detection of cAMP increase is an easy and reliable indication of relaxin receptor activation. To screen for agonists of the relaxin receptor, a HEK293T cell line stably transfected with RXFP1 was used. RXFP1 activation was assayed by changes in cAMP levels as detected with a time-resolved fluorescence energy transfer (TR-FRET) cAMP detection kit. We conducted this followup assay to measure the effect of the lead candidates on cell health by measuring ATP levels (ATPLite). NIH Chemical Genomics Center [NCGC] NIH Molecular Libraries Probe Production Centers Network [MLPCN] MLPCN Grant: R03 MH085705-01A1 Assay Submitter (PI): Alexander Agoulnik
In this assay, the luciferase enzyme catalyzes the conversion of the added substrate D-luciferin to oxyluciferin and light with ATP. Thus, the emitted light is proportional to the ATP concentration. To evaluate the cytotoxic properties of the compounds, HEK293-RXFP1 cells were incubated with compounds for 72 h in growth media (DMEM 10% FBS, 1x Pen/Strep, 0.5 mg/mL G418) in 384-well format. After compound incubation, the levels of ATP in each well were measured with the addition of the ATPLite assay reagent.
In the case of `O=C(Nc1cccc(SC(F)(F)F)c1)c1ccccc1NC(=O)C1CCCCC1`, the Potency is reported as “inactive”. In the case of `CCCCOc1ccccc1C(=O)Nc1ccccc1C(=O)Nc1cccc(S(=O)(=O)C(F)(F)F)c1`, the Potency is reported as “inactive”. For `CCOc1ccccc1C(=O)Nc1cnccc1C(=O)Nc1cccc(S(=O)(=O)C(F)(F)F)c1`, the Potency was 23.6 µM (active). In the case of `CCOc1ccccc1C(=O)Nc1sccc1C(=O)Nc1cccc(S(=O)(=O)C(F)(F)F)c1`, the Potency is reported as 7.47 µM (active). For `Cc1ccccc1C(=O)Nc1ccccc1C(=O)Nc1cccc(C(F)(F)F)c1`, the Potency was “inactive”. In the case of `CCOc1ccccc1C(=O)Nc1ccccc1C(=O)Nc1cccc(C(F)(F)F)c1`, the Potency is reported as “inactive”. With `COCCOc1ccccc1C(=O)Nc1ccccc1C(=O)Nc1cccc(C(F)(F)F)c1` the Potency was “inactive”.
